Measured values from PubChem BioAssay (NCI).
About 83,000 compounds went through this panel and 20% of them were active in at least one assay; those are over-represented in the sample as a whole.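 Percent growth is the endpoint: 0 to 100 indicates growth inhibition (40 means 60% inhibition), 0 means no net growth, and negative values indicate cell death.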 Values without a mark were called inactive. Active and inactive are the calls of the source. The calls were made as follows: active = growth percent below 10; inactive = the rest.

Experiments:
Assay in all cases: NCI-60 one-dose screen, 48 h (100 = growth as untreated, 0 = no growth, -100 = all killed)
SR leukemia = conditions: 10 µM unless noted
RPMI-8226 leukemia = conditions: 10 µM
OVCAR-8 ovarian = conditions: 10 µM unless noted
OVCAR-5 ovarian = conditions: 10 µM unless noted
SK-OV-3 ovarian = conditions: 10 µM
OVCAR-3 ovarian = conditions: 10 µM unless noted
HS 578T breast = conditions: 10 µM unless noted
T-47D breast = conditions: 10 µM
BT-549 breast = conditions: 10 µM unless noted
MDA-MB-435 melanoma = conditions: 10 µM unless noted
SW-620 colon = conditions: 10 µM unless noted
MCF7 breast = conditions: 10 µM unless noted
HCT-116 colon = conditions: 10 µM unless noted
HCC-2998 colon = conditions: 10 µM unless noted
KM12 colon = conditions: 10 µM unless noted
IGROV1 ovarian = conditions: 10 µM unless noted
NCI/ADR-RES ovarian = conditions: 10 µM unless noted
OVCAR-4 ovarian = conditions: 10 µM unless noted

| SMILES | growth (SR leukemia) | growth (RPMI-8226 leukemia) | growth (OVCAR-8 ovarian) | growth (OVCAR-5 ovarian) | growth (SK-OV-3 ovarian) | growth (OVCAR-3 ovarian) | growth (HS 578T breast) | growth (T-47D breast) | growth (BT-549 breast) | growth (MDA-MB-435 melanoma) | growth (SW-620 colon) | growth (MCF7 breast) | growth (HCT-116 colon) | growth (HCC-2998 colon) | growth (KM12 colon) | growth (IGROV1 ovarian) | growth (NCI/ADR-RES ovarian) | growth (OVCAR-4 ovarian) |
| --- | --- | --- | --- | --- | --- | --- | --- | --- | --- | --- | --- | --- | --- | --- | --- | --- | --- | --- |
| Clc1ccccc1Nc1ccc2nnc(-c3ccncc3)n2n1 | 38.6% | 96.2% | 101% | 106% | 121% | 110% | 99.6% | 100% | 101% | 98% | 114% | 95.9% | 101% | 118% | 101% | – | – | – |
| O=C1c2[nH]cc(CN[C@@H]3CCCN3)c2C(=O)c2c1c(O)c1ccccc1c2O | -69.6% (active) | -55.5% (active) | -92% (active) | -95% (active) | -100% (active) | -95.9% (active) | -50% (active) | -72.4% (active) | 41.1% | -98.3% (active) | -98.1% (active) | -96.5% (active) | -82.8% (active) | -85.8% (active) | -89.8% (active) | -83% (active) | 20.3% | – |
| Cc1oc2c(c1C(=O)N1CC[C@@H](N)C1)C(=O)c1c(c(O)c3ccccc3c1O)C2=O | 1.4% (active) | 12.4% | 12.9% | 85.3% | 35.3% | 3.52% (active) | 34.3% | 61.8% | 79% | 40.3% | 3.53% (active) | -1.04% (active) | 5.14% (active) | 12.3% | 15.7% | – | 8.79% (active) | – |
| Cc1nc(NC(=O)COc2cccc(/C=C3\COc4ccccc4C3=O)c2)sc1C | -69.5% (active) | -74.2% (active) | 7.04% (active) | – | 92.2% | -83.3% (active) | -33.7% (active) | 53.2% | -68.5% (active) | -44.5% (active) | -100% (active) | -58.7% (active) | -88.4% (active) | – | -92.4% (active) | – | – | 55.1% |
| CCOC(=O)c1cn2c3c(cc(F)cc3c1=O)C(CC)c1ccccc1C2 (stereo not drawn) | 66.2% | 64.2% | 95.9% | 104% | 104% | 92.9% | – | 93.1% | 96.7% | 93.9% | 107% | 90.3% | 102% | 93.7% | 102% | 93.1% | 91.2% | – |
| O=C1/C(=C/c2ccc(Cl)cc2)CN(Cc2cn(CCCNc3ccnc4cc(Cl)ccc34)nn2)C/C1=C\c1ccc(Cl)cc1 | -31.9% (active) | -49.3% (active) | – | -74.1% (active) | -48.5% (active) | -90.4% (active) | 9.27% (active) | -10.8% (active) | -87.6% (active) | -86.7% (active) | -75.6% (active) | -97.9% (active) | -64.4% (active) | -88% (active) | -75.1% (active) | -0.666% (active) | 2.36% (active) | -9.71% (active) |
| CSc1ccc(OC(C)=O)cc1C | 95.7% | 101% | – | 99.4% | 95% | 106% | 103% | 90.6% | 98% | – | 105% | 100% | 101% | 102% | 101% | 103% | – | 99.6% |
| Clc1nc(-c2ccccn2)nc2sc3c(c12)CCCCCC3 | 66.3% | – | 87.1% | 108% | 105% | 108% | 91.3% | 42.2% | 85.1% | 91.4% | 102% | 54% | 84.5% | 63.4% | 91.6% | 89.8% | 89.3% | 85.7% |
| O=C(O)c1ccccc1Oc1cc(-c2ccco2)nc(OCCBr)n1 | 102% | 123% | – | – | 103% | 105% | 98.1% | 101% | 92.1% | 101% | 105% | 101% | 96.5% | 107% | 95.6% | 106% | 105% | 98.5% |
| COc1nc2c(cc1S(=O)(=O)c1ccccc1)CCc1c-2cnn1-c1ccccc1Cl | 37.9% | 56.8% | – | 70.6% | – | 70.8% | 68.4% | 26.5% | 51.8% | 65.7% | 79.1% | 42.2% | 48.4% | 77.7% | 49.7% | 77.1% | 70.2% | 67.8% |
| O=c1[nH]c(=S)c2c(n1CCCO)CCC2 | 97% | 101% | – | 99.4% | – | 110% | 99.8% | – | 107% | – | 103% | 96.5% | 99.1% | 108% | 105% | 103% | 103% | 102% |
| COc1cccc(C2CC(=O)Nc3cc4c(cc32)OCO4)c1OC (stereo not drawn) | 86.2% | 79.2% | – | 98.8% | 102% | 99.7% | 93.1% | 87.5% | 101% | 97% | 105% | 94.8% | 93.6% | – | 91.6% | 93.4% | 92.2% | 95% |
| C[C@@H](Oc1cc(-c2cnn(C3CC4(CNC4)C3)c2)cnc1N)c1c(Cl)ccc(F)c1Cl | -24.6% (active) | – | 48.9% | 38.1% | 66.3% | 63.2% | 41.6% | 43.3% | 80.3% | 41% | 23.8% | 9.06% (active) | 16.7% | 57.1% | -18.5% (active) | 64.2% | 91.3% | 48.2% |
| O=C1c2cc(S(=O)(=O)O)ccc2C(=O)c2c1cccc2[N+](=O)[O-] | 98.2% | – | 95.6% | 110% | 106% | 114% | 106% | 103% | 98.3% | 105% | 110% | 101% | 106% | 110% | 104% | 120% | 111% | 115% |
| COC(=O)[C@@H]1CCCN1C(=O)[C@@H]1CCCN1C(=O)[C@@H](Cc1c[nH]c2ccccc12)NC(=S)Nc1cc(C(F)(F)F)cc(C(F)(F)F)c1 | -17.5% (active) | – | 67.6% | 91% | 90.9% | 44.1% | 59.2% | 32.8% | 82.4% | 5.44% (active) | 50.3% | 25.9% | 34% | 35.4% | 66.2% | 36% | 99.8% | 42% |
| C=C1CC[C@@H]2[C@@](C)(CCC[C@]2(C)C(=O)O)[C@@H]1CC[C@H](CO)CCO | 85.2% | 113% | – | 108% | 102% | 76.4% | 107% | 90.5% | – | 109% | 114% | 101% | 107% | 108% | 102% | 99% | – | 99% |
| Cc1ccc(S(=O)(=O)N2CCc3ccc(O)c4c3C2Cc2cc(Cl)ccc2-4)cc1 (stereo not drawn) | 18.9% | 93.8% | – | 99% | 70% | -3.87% (active) | 62.8% | 65.4% | – | 8.9% (active) | 33.1% | 23.3% | 70.9% | – | 30.8% | 57.6% | 42.6% | 70.3% |
| COc1ccccc1/C=C/C(=O)/C=C/c1ccccc1O | -61.2% (active) | – | 2.91% (active) | -35% (active) | 88.9% | -40.9% (active) | -40.9% (active) | -37.2% (active) | -34.1% (active) | -36.3% (active) | -80.3% (active) | -18.6% (active) | -93.2% (active) | 4.04% (active) | -93.9% (active) | 5.17% (active) | -19.4% (active) | 12.6% |
| COc1ncc(F)c(OC)n1 | 94% | 101% | – | 97.9% | 97.8% | 114% | 118% | 104% | 108% | – | 107% | 96.6% | 101% | 110% | 105% | 103% | 105% | 90% |
